Data on seven compounds can be found in PubChem BioAssay (Tox21).

Molecules are shown by their SMILES. Where “and” joins values, the source holds several entries; their conditions need not be identical. Identical values can stand only once. Records with an inconclusive call do not appear. Some structures have more than one record in an assay (separate samples or runs), and their calls can disagree. Calls of active or inactive are those of the source. Unless noted, calls come from the whole dose curve; as a rule, active = well fitted curve in the direction sought with a large enough effect in the repeat runs; inconclusive = weak or mixed curves; inactive = no such curve, though single readings can be large; an effect the other way counts as inactive or inconclusive.

Assay [1] has as its target Luciferin 4-monooxygenase (Photinus pyralis) (UniProt P08659). In words: qHTS assay to identify small molecule inhibitors of firefly luciferase (AID 1224835). Note: nearly all actives have a fitted effect of over 25% in size. The essentials:
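Biochemical qHTS: compounds run as interplate titrations against purified firefly enzyme, with D-luciferin and ATP each at its KM concentration. Light output recorded by CCD imaging.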
A general note: qHTS replaces the single test concentration by a dilution series.

Assay [2] is described as follows: qHTS assay to identify small molecule agonists of the constitutive androstane receptor (CAR) signaling pathway - cell viability counter screen (AID 1224836). Note: nearly all actives have a fitted effect of over 45% in size. The essentials:
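HepG2 cells stably carrying hCAR and a CYP2B6-2.2kb reporter; 15-concentration compounds plus PK11195 (final 0.75 uM), 23 hr at 37 C/5% CO2. Viability read by CellTiter-Fluor fluorescence.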

Assay [3] is described as follows: qHTS assay to identify small molecule antagonists of the constitutive androstane receptor (CAR) signaling pathway - cell viability counter screen (AID 1224837). Note: nearly all actives have a fitted effect of over 45% in size. The essentials: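 HepG2 cells stably expressing hCAR and a CYP2B6-2.2kb reporter were plated and pre-incubated 4 hr at 37 C/5% CO2, then given compounds at 15 concentrations plus 50 nM CITCO (final). After 23 hr, viability was read by CellTiter-Fluor fluorescence.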

The target in assay [4] is Thyrotropin receptor (Homo sapiens) (UniProt P16473). In words: qHTS assay to identify small molecule agonists of the thyroid stimulating hormone receptor (TSHR) signaling pathway (AID 1224843; calls by dose curve; note: nearly all actives have a fitted effect of over 45% in size; note: potency is the fitted concentration of half-maximal effect). Put shortly: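 Steps: seed 800 TSHR-HEK293 cells per well; add test compound and hold 30 min at ambient temperature; dispense cAMP-d2 then anti-cAMP cryptate; incubate 1 h at ambient; measure fluorescence intensity.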
Thyrotropin receptor (Homo sapiens), sequence (P16473 whole entry, looked up): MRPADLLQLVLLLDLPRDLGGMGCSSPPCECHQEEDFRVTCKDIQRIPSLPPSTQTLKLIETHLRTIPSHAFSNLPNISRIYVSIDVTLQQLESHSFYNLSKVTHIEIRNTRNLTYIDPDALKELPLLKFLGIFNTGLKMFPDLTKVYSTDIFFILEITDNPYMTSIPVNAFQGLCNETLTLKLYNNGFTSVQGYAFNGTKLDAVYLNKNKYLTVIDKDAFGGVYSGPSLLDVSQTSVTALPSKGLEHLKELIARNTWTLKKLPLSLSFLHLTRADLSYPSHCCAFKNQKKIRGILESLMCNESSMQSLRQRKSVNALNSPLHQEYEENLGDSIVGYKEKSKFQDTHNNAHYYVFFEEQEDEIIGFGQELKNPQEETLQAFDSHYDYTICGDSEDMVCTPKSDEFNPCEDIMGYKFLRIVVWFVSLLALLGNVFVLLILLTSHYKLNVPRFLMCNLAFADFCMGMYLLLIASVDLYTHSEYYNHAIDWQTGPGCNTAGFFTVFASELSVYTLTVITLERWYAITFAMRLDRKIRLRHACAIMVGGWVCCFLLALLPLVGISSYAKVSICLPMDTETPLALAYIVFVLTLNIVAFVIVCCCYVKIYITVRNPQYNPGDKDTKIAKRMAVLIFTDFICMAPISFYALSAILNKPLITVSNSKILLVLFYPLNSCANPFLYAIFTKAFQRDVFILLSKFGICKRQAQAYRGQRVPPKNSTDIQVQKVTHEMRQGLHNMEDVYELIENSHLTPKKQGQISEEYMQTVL

Assay [5] in a line: qHTS assay to identify small molecule agonists of the hypoxia (HIF-1) signaling pathway - cell viability counter screen (AID 1224844; calls by dose curve; note: nearly all actives have a fitted effect of over 50% in size). Put shortly: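 HRE-bla ME-180 cells in medium with 0.5% dialyzed FBS were preincubated 5 hrs at 37C, exposed to compounds for 17 hrs, then viability was read as CellTiter-Glo luminescence after 30 min at room temperature, in the reporter wells.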

Assay [6] in a line: qHTS assay to identify small molecule agonists of H2AX (AID 1224845; active = well fitted activation curve with a large enough effect in the signal ratio in the repeat runs, not every such curve was filed as active; the % refers to the signal ratio). The essentials: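 Wild-type CHO-K1 cells, plated overnight, exposed 3hr at 37C to 15 concentrations (0.76% DMSO final). Lysed, then HTRF anti-pH2AX (S139) cryptate and anti-H2AX-d2 antibodies, 24 hr room temperature; 665/620 nm emission read.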
Assay [7] in a line: qHTS assay to identify small molecule agonists of the hypoxia (HIF-1) signaling pathway (AID 1224846; active = well fitted activation curve with a large enough effect in the signal ratio in the repeat runs, not every such curve was filed as active; the % refers to the signal ratio). Put shortly:
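HRE-bla ME-180 cells (beta-lactamase reporter under hypoxia response element) were plated at 2,000 cells/well in medium with 0.5% dialyzed FBS, rested 5 hrs, then given compounds in DMSO for 17 hrs at 37C, 5% CO2. Reporter induction was read with CCF4-AM FRET substrate.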

A short description of assay [8]: qHTS assay to identify small molecule agonists of H2AX - cell viability counter screen (AID 1224847; calls by dose curve; note: nearly all actives have a fitted effect of over 30% in size; note: potency is the fitted concentration of half-maximal effect). The essentials: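 CHO-K1 cells plated overnight at 37C, then exposed 3 h at 37C to compounds at 15 concentrations (0.76% DMSO final). Viability by CellTiter-Glo luminescence after 30 min at room temperature.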
Assay [9] can be described thus: qHTS RealTime-Glo MT Cell Viability Assay in HepG2 cells - 24 hour (AID 1224867). Note: nearly all actives have a fitted effect of over 50% in size. Put shortly: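 HepG2 suspension premixed with RealTime-Glo reagents is plated at 600 cells per well and left 5 h at 37 C/5% CO2. Compounds in DMSO then go in, and bioluminescence reflecting viable cell number is recorded over 40 h.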
Assay [10] in a line: qHTS RealTime-Glo MT Cell Viability Assay in HEK293 cells - 32 hour (AID 1224868). Note: nearly all actives have a fitted effect of over 50% in size. Note: potency is the fitted concentration of half-maximal effect. The essentials:
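Reads taken at 0, 8, 16, 24, 32 and 40 h from the same wells. HEK293 cells (600/well) carried RealTime-Glo reagents from seeding, with compound added after a 5 h settle at 37 C.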

Assay [11] in a line: A CellTox Green Cytotoxicity Assay to monitor cytotoxicity in HEK293 cells - 0 hour (AID 1224869). Note: nearly all actives have a fitted effect of over 50% in size. Note: potency is the fitted concentration of half-maximal effect. Put shortly:
(§1)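 HEK293 cells premixed with CellTox Green dye were seeded at 600 cells/well and left 5 h at 37 C/5% CO2 before pin transfer of 23 nL compound in DMSO. Fluorescence from dye bound to dead-cell DNA was read during 40 h treatment.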

Assay [12] can be described thus: qHTS RealTime-Glo MT Cell Viability Assay in HepG2 cells - 40 hour (AID 1224870). Note: nearly all actives have a fitted effect of over 50% in size. Put shortly: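 HepG2 cells (600/well) mixed with RealTime-Glo MT reagent, settled 5 h at 37 C/5% CO2 before compound addition. Nonlytic NanoLuc luminescence from viable-cell prosubstrate reduction read repeatedly during 40 h treatment at 37 C.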
Assay [13] is described as follows: A CellTox Green Cytotoxicity Assay to monitor cytotoxicity in HEK293 cells - 40 hour (AID 1224871). Note: nearly all actives have a fitted effect of over 45% in size. Note: potency is the fitted concentration of half-maximal effect. Put shortly: as §1
Assay [14] is described as follows: qHTS assay to identify small molecule antagonists of the estrogen related receptor signaling pathway with the pleiotropic PPARgamma coactivator (PGC) from Tox21 10K library - cell viability counter screen (AID 1224840; active = well fitted cell-killing curve with a large enough effect in the repeat runs, not every such curve was filed as active; note: nearly all actives have a fitted effect of over 40% in size; note: potency is the fitted concentration of half-maximal effect). The essentials: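 PGC/ERR cells were seeded at 2,000 cells/well and left 6 hours at 37 C/5% CO2 before pin-tool addition of compounds in DMSO. After 17.5 hours at 37 C, CellTiter-Fluor was added and fluorescence read 30 minutes later.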

The target of assay [15] is Nuclear receptor subfamily 1 group I member 3 (Homo sapiens) (UniProt Q14994). In words: qHTS assay to identify small molecule antagonists of the constitutive androstane receptor (CAR) signaling pathway (AID 1224838). Note: nearly all actives have a fitted effect of over 40% in size. The essentials:
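HepG2 cells stably co-transfected with hCAR and a CYP2B6-2.2kb luciferase reporter were seeded 4 h before compound addition at 15 concentrations. Cells were stimulated with 50 nM CITCO (final) for 24 h at 37 C; luciferase luminescence was then read.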

Assay [16] has the same target. Briefly: qHTS assay to identify small molecule agonists of the constitutive androstane receptor (CAR) signaling pathway (AID 1224839). Note: nearly all actives have a fitted effect of over 15% in size. The essentials: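 HepG2 cells stably co-transfected with hCAR and a CYP2B6-2.2kb luciferase reporter; compounds at 15 concentrations with 0.75 uM PK11195 present. After 24 hr at 37 C, luciferase read by ONE-Glo luminescence.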
Assay [17] can be described thus: qHTS assay to identify small molecule antagonists of the estrogen related receptor signaling pathway with the pleiotropic PPARgamma coactivator (PGC) from Tox21 10K library (AID 1224841; call rule not given here; note: potency is the fitted concentration of half-maximal effect). Put shortly: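 PGC/ERR reporter cells were seeded at 2,000 cells/well and held 6 hours at 37 C/5% CO2 before pin-tool addition of compounds in DMSO. After 18 hours at 37 C, One-Glo was added and luminescence read after 30 minutes at room temperature.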

The nature of assay [18]: qHTS assay to identify small molecule agonists of the estrogen related receptor signaling pathway with the pleiotropic PPARgamma coactivator (PGC) from Tox21 10K library (AID 1224842). Note: nearly all actives have a fitted effect of over 15% in size. The essentials:
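PGC/ERR reporter cell line, 2,000 cells per well, incubated 6 h at 37 C before 23 nL compound in DMSO was added. After 18 h at 37 C, One-Glo luminescence read following 30 min at room temperature.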

A short description of assay [19]: qHTS assay to identify small molecule antagonists of the estrogen related receptor (ERR) signaling pathway from Tox21 library (AID 1224848). Note: nearly all actives have a fitted effect of over 50% in size. Note: potency is the fitted concentration of half-maximal effect. The essentials:
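Luminescent reporter read-out (ONE-Glo) from NTP's ERR cell line after 18 h treatment at 37 C with DMSO-dissolved Tox21 compounds; cells pre-plated 6 h beforehand at 2,000 per well.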

The nature of assay [20]: qHTS assay to identify small molecule agonists of the estrogen related receptor (ERR) signaling pathway from Tox21 library (AID 1224849; calls by dose curve; note: nearly all actives have a fitted effect of over 15% in size). To be noted: ERR reporter cell line, ONE-Glo luciferase, 18 h. The essentials:
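ERR reporter cell line (NTP) seeded, rested 6 h at 37 C/5% CO2, then pinned with Tox21 compounds in DMSO. After 18 h at 37 C, ONE-Glo luciferase luminescence was read following 30 min at room temperature.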
% is set by controls: 0 for no effect and ±100 for the full control effect.

Nuclear receptor subfamily 1 group I member 3 (Homo sapiens), sequence (Q14994 whole entry, looked up): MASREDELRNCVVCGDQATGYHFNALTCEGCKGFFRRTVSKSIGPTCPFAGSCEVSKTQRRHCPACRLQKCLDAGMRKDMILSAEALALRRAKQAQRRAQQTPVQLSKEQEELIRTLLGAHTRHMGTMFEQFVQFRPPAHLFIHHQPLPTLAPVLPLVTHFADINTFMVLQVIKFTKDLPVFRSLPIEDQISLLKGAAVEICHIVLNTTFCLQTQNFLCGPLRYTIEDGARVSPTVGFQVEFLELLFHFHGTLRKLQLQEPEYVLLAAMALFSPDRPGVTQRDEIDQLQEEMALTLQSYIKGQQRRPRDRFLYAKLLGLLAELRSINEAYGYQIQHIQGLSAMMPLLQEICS
Luciferin 4-monooxygenase (Photinus pyralis), sequence (P08659 whole entry, looked up): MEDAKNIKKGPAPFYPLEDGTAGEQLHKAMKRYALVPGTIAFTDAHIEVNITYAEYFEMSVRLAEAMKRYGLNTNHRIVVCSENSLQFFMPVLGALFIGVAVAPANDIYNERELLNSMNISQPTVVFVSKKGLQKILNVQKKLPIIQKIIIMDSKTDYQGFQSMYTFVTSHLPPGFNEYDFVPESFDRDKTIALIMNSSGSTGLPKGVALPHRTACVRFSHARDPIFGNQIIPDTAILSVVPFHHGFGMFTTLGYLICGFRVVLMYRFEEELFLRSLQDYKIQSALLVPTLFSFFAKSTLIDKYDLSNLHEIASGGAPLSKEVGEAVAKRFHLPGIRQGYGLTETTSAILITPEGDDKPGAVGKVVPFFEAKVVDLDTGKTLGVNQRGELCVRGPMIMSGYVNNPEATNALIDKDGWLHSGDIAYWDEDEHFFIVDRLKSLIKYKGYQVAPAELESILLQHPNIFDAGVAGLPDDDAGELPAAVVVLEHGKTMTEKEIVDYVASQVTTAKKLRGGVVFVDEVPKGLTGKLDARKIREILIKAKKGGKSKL

As to `CC(=O)OC(C)C`, the Potency entry in assay [1], in [2], in [3], in assay [4], in assay [5] and in assay [6] was “inactive” in each case. For the same compound, the Potency entry in [8], in assay [9], in [10], in [11], in assay [12] and in assay [13] was “inactive” in each case. Moreover, the call in assay [7] was inactive.
Consider `CC/C(=C(/CC)c1ccc(O)cc1)c1ccc(O)cc1`, for which the Potency result in assay [2], in assay [3], in assay [14], in [5], in assay [6] and in [9] was “inactive” in each case. Further, the Potency entry in [11] and in assay [13] was “inactive” each time. In assay [10], the Potency is 10.9 µM (active) and 27.5 µM (active).
As to `Nc1ccc(O)c(N)c1`, the Potency result in assay [2], in [3], in [15], in [16], in assay [14] and in [18] was “inactive” in each case. Besides, the Potency entry in [5], in [19], in [9], in [10], in assay [11] and in assay [12] was “inactive” throughout. In assay [13], the Potency entry is “inactive”. Also, the Potency in assay [17] is 304 nM (active) and inactive; in assay [4], 54.1 µM (active); in assay [8], 56.3 µM (active) and 50.5 µM (active). For the same compound, the compound was called inactive in assay [7]. Further, the activity change, positive = activation in [20] (at 92.4 µM (top of the series)) was -9.18% (inactive) and -12% (inactive).
Consider `CC(=O)O[C@]1(C(C)=O)CC[C@H]2[C@@H]3C=C(C)C4=CC(=O)CC[C@]4(C)[C@H]3CC[C@@]21C`, for which the Potency entry in assay [1], in assay [2], in assay [3], in [18], in [4] and in assay [5] was “inactive” throughout. For the same compound, the Potency entry in assay [6], in assay [9], in [11], in assay [12] and in [13] was “inactive” throughout. Further, the Potency was 24.3 µM (active) in [17]; 21.7 µM (active) and 26.6 µM (active) in assay [19]; 17.4 µM (active) in assay [10]. Besides, the activity change, positive = activation in assay [20] (at 42.5 µM (top of the series)) was -37.5% (inactive); in assay [20] (at 92.4 µM (top of the series)) it was -63.2% (inactive).
`CN(C)/N=N/c1nc[nH]c1C(N)=O`: the Potency entry in assay [1], in [2], in [3], in assay [14], in assay [17] and in assay [18] was “inactive” each time. In addition, the Potency entry in [4], in assay [5], in assay [6], in [9], in [10] and in assay [11] was “inactive” throughout. The Potency result in [12] and in assay [13] was “inactive” in each case. For the same compound, the Potency in [19] was 69.6 µM (active). In addition, the activity change, positive = activation in assay [20] (at 42.5 µM (top of the series)) was -23.2% (inactive); in assay [20] (at 92.4 µM (top of the series)), -35.6% (inactive).
With `CCCCCCC(C)O` (configuration not stated), the Potency result in assay [1], in assay [2], in [3], in assay [14], in assay [5] and in [6] was “inactive” throughout. In addition, the Potency result in assay [8], in assay [9], in [10], in assay [11] and in assay [13] was “inactive” each time. Further, the outcome in assay [7] was inactive.
As for `COc1cc([C@H]2Oc3cc([C@H]4Oc5cc(O)cc(O)c5C(=O)[C@@H]4O)ccc3O[C@@H]2CO)ccc1O`, the Potency result in [1], in [2], in assay [3], in assay [17], in assay [18] and in [5] was “inactive” each time. The Potency entry in assay [6], in [8], in assay [19], in [9] and in assay [10] was “inactive” in each case. For the same compound, the Potency in [14] is 54.3 µM (active) and inactive; in [11], “inactive and 15.1 µM (active)”; in assay [13], “inactive and 16.9 µM (active)”. Further, the compound was called inactive in [7]. The activity change, positive = activation in assay [20] (at 42.5 µM (top of the series)) was 4.78% (inactive); in [20] (at 92.4 µM (top of the series)), -26.2% (inactive).
